# Reference: PubChem BioAssay AID1259343 (VanderVen Lab, College of Veterinary Medicine, Cornell …, 2017)
# Screen size: about 6,200 compounds; about 2,900 (47%) were called active. So high a share suggests a set chosen from earlier hits. Some of the results follow. Values without a mark were called inactive. Rule as the data show it: active = inhibition above about 50%; inactive = the rest.
# Assay: Mycobacterium tuberculosis growth inhibition, primary screen (AID 1259343)
# Settings: inhibition: at 10 µM, active compounds read high; outcome: 10 uM
row,SMILES,inhibition
1,COc1cccc(Oc2cncnc2-c2ccc(OC)cc2O)c1,76.5% (active)
2,O=S(=O)(Nc1ccc2c(c1)CCC2)c1ccc(Br)cc1,32.5%
3,COc1ccc(-c2coc3cc(O)cc(O)c3c2=O)cc1,88.5% (active)
4,CCOC(=O)CSc1ncnc2c1nnn2Cc1ccc(Cl)cc1,-17.6%
5,COc1ccc(NC(=O)c2ccc3c(c2)CCCC3)cn1,97.6% (active)
6,N#CC(C#N)=NNc1ccc2c(c1)OCCO2,70.3% (active)
7,CCOc1ccc(CSc2n[nH]c(-c3ccccn3)n2)nc1,99.6% (active)
8,Cc1cc(OCc2nc(C(=O)NCC(C)C)cs2)ccc1Cl,8.24%
9,O=S(CCCOc1ccc(F)cc1)Cc1ccc(F)cc1Cl (stereo not drawn),89.6% (active)
10,O=C(NC12CC3CC(CC(C3)C1)C2)c1cncc(Br)c1,50.2% (active)
11,S=c1[nH]nc(COc2ccc(Cl)cc2Cl)o1,79.7% (active)
12,CCc1ccc(S(=O)(=O)NCCOc2ccc(-c3ccc(F)cc3)nn2)s1,92.4% (active)
13,CC(C)c1nnc(SCc2cccnc2)c2c1cnn2-c1ccc(F)cc1,48%
14,Cc1ccc(/C=C/S(=O)(=O)N2CC(C(N)=O)c3ccccc32)cc1 (stereo not drawn),-0.07%
15,COC(=O)c1cnc(Nc2nc(C(N)c3ccccc3Cl)cs2)nc1C(F)(F)F (stereo not drawn),94% (active)
16,Cc1ccc2c(c1)-c1c(s[s+]c1SCC(=O)c1ccccc1)C(C)(C)N2,18.9%
17,Cc1ccc2c(c1)C1CN(C)CCC1N2C(=O)NCC1CCCC1 (stereo not drawn),45.5%
18,N#CC(=Cc1cccc2ccccc12)c1ccccn1,22.6%
19,N#CC(Cc1ccccc1)NC(=O)/C=C/c1ccccc1Br (stereo not drawn),88.1% (active)
20,CCCS(=O)(=O)N1CC=C(c2c[nH]c3cc(F)ccc23)CC1,88.2% (active)
21,CC(=O)Nc1ccc(OCc2cccc(C(F)(F)F)c2)cc1,57.6% (active)
22,c1ccc(OCc2noc(CN3CC[C@@H]4CCCC[C@H]4C3)n2)cc1,66.7% (active)
23,N#CC1(C(=O)Nc2nc(-c3cccc(C(F)(F)F)c3)cs2)CCCC1,55.5% (active)
24,COc1ccc(CC(=O)Nc2cc(C)nn2-c2nc(C)c(C)c(=O)[nH]2)cc1,-19.9%
25,O=C1C(=Cc2ccc(F)cc2)CSc2ccc(F)cc21,21.3%
26,COc1ccc(C)cc1CCNC(=O)c1ccsc1,26.8%

row,SMILES,inhibition
1,CCCSc1nsc(SCCC)c1C#N,97.4% (active)
2,Cc1nc(COc2ccc(C(=O)NCc3ccc(F)cc3)cc2)cs1,-15.9%
3,Nc1ccc2scnc2c1,94.5% (active)
4,CC(C)CCNC(=O)c1ncc(Cl)c(Cl)c1Cl,81.3% (active)
5,CC(C)n1c(CCC(=O)O)ccc1-c1ccc(Br)cc1,50.3% (active)
6,CCCCCCNC(N)=S,72.8% (active)
7,Cc1cc(N2CC[C@@H](c3ccc4c(c3)OCO4)[C@H](O)C2)nc2cc(F)ccc12,11.3%
8,Cn1c(Cl)cnc1C1CC(c2cc(Cl)ccc2O)=NN1 (stereo not drawn),101% (active)
9,O=C(Nc1ncccc1OCC1CCCCC1)c1cscn1,55.5% (active)
10,Cc1c(C(=O)NCc2ccc(Cl)c(Cl)c2)sc(=O)n1Cc1cccc(F)c1,41.3%
11,CCCc1cccc(C)c1O,42.4%
12,CC1c2cccn2CCN1Cc1csc(Nc2ccccc2)n1 (stereo not drawn),20.8%
13,O=S(=O)(Nc1cc(F)ccc1F)c1ccc(Cl)cc1F,64.4% (active)
14,Cc1ccc(CC(SCc2ccccc2)C(=O)O)cc1C (stereo not drawn),57.4% (active)
15,NC(=S)N=C1CCN(c2ccccc2)N1,93.8% (active)
16,CCCCNC(=S)N(C)N=Cc1c(F)c(F)c(F)c(F)c1F,58% (active)
17,COC(=O)c1ccc(C=Cc2ccc3cccc(O)c3n2)cc1,63.1% (active)
18,O=S(=O)(Nc1nc2c(F)cc(F)cc2s1)c1ccc(F)cc1F,73.8% (active)
19,CCOc1cccc(OCCOc2cccc(Br)c2)c1,36.5%
20,CCCSc1nnc(NCc2ccc(OC)cc2)s1,33.5%
21,O=C(CCc1nnc(Cc2ccc(-c3ccccc3)cc2)o1)NCc1cccnc1,inactive
22,CC(C)Oc1ccc(NC(=O)C2CCOCC2)cc1Cl,95.4% (active)
23,O=S(=O)(Nc1ccc(N2CCCC2)c(F)c1)c1cc(F)cc(F)c1,56.4% (active)
24,O=C(C1CC1)N1CCC(NCc2ccc(-c3cccc(Br)c3)s2)CC1,44.8%
25,OC(C#Cc1ccccc1)c1ncc(-c2ccccc2)[nH]1 (stereo not drawn),20.7%
26,O=C(NS(=O)(=O)c1ccc2c(c1)OCCCO2)c1ccc(F)cc1,-7.16%

row,SMILES,inhibition
1,CC(C)c1ccc(NS(=O)(=O)C2CC2)cc1,30.9%
2,C=CCc1ccc(OCCOc2ccc(F)cc2)c(OC)c1,-4.29%
3,CCN(CC)c1ncnc2c1cnn2Cc1ccc(Cl)cc1,34.4%
4,CCCCCSc1n[nH]c(-c2ccc(C)cc2)n1,84.7% (active)
5,NC(=NS(=O)(=O)c1ccc(Cl)cc1)c1ccc(Cl)cc1,15.6%
6,C=C=C/C=C/C=C\Oc1ccc(CO)cc1O/C=C\C=C\C=C=C,88.7% (active)
7,Cc1ccc(SCCCCN2C(=O)NC(C)(C)C2=O)cc1,-48.6%
8,Cn1c(COc2cccc3ccccc23)nc2ccccc21,-3.53%
9,O=C(O)c1cc(Br)c2ccccc2c1O,96% (active)
10,Cc1cc(C)cc(C(=O)C=C2NC(=O)CS2)c1,-74.8%
11,CCN(CCn1cccn1)Cc1nc(-c2ccc3c(c2)OCO3)no1,90.5% (active)
12,O=c1cc(CSc2cccc[n+]2[O-])c2c(ccc3ccccc32)o1,102% (active)
13,CC(C)c1nc(CN(C)Cc2ccc3ccccc3n2)cs1,2.62%
14,Cc1nc2sc3c(c2c(=O)n1NC(=S)NC(=O)C12CC4CC(CC(C4)C1)C2)CCCC3,67.3% (active)
15,Oc1ccc2oc3c(c2c1)CCCC3,44.4%
16,Cc1ccc(OCc2cn(-c3ccc(Cl)cc3)nn2)cn1,24.1%
17,CC(C)(C)C(=O)C=c1[nH]c(=O)c(=Cc2c(F)c(F)c(F)c(F)c2F)s1,101% (active)
18,Cc1ccc(C(C)NC(=O)Nc2ccc(C#N)c(Cl)c2)o1 (stereo not drawn),89.3% (active)
19,O=C(c1ccc2oc(CCCc3ccccc3)nc2c1)N1CCCCO1,50.9% (active)
20,CC1CN=C(Nc2ccc(C(C)C)cc2)S1 (stereo not drawn),6.24%
21,CC(SC(=S)N1CCCC1)c1nc(C2CC2)no1 (stereo not drawn),-46.6%
22,CC(C)c1cc(=O)[nH]c(-n2nc(-c3cccs3)cc2NC(=O)COc2ccccc2F)n1,100% (active)
23,CCN(CC)c1ccc2cc(-c3csc(N/N=C\c4ccc(OC)cc4)n3)c(=O)oc2c1,25.9%
24,C=CCN1C(=O)NC(=O)/C(=C/c2ccc(OCc3ccccc3F)cc2)C1=O,37.1%
25,Nc1ccccc1Sc1c[nH]c2ccccc12,46.1%
26,O=C(CCl)N1N=C(c2cccs2)CC1c1ccco1 (stereo not drawn),101% (active)

row,SMILES,inhibition
1,CC(=NNC(N)=S)c1ccc2c(c1)OCCO2,69% (active)
2,CCc1ccc(C(CNC(=O)Cc2ccc(C(F)(F)F)cc2)N(C)C)cc1 (stereo not drawn),19.9%
3,Cc1ccc(OCc2cc(C(=O)N3CCCC3c3nc4ccccc4s3)no2)cn1 (stereo not drawn),81.4% (active)
4,CN(C)c1ccc(/C=C/C(=O)N(C)C2C3CC4CC(C3)CC2C4)cc1 (stereo not drawn),8.71%
5,O=C1[C@H]2C(c3ccccc3)=NN(c3ccccc3)[C@H]2C(=O)N1c1ccccc1,73% (active)
6,CCOC(=O)C1C(=O)CC(O)(c2ccc(Br)cc2)CC1C=C(Cl)Cl (stereo not drawn),34%
7,COc1cccc(-c2ccccc2NC(=O)C2CCN(CCC(C)c3ccc(C)o3)CC2)c1 (stereo not drawn),80.1% (active)
8,Cc1nc(-c2cc(Br)cs2)sc1C(=O)O,19.5%
9,NC(Cc1ccc(Cl)cc1)c1csc(Nc2nccc(C(F)(F)F)n2)n1 (stereo not drawn),63.1% (active)
10,O=C(c1cc(COc2cccc(C(F)(F)F)c2)on1)N1CCC(c2ccncc2)CC1,64.9% (active)
11,Cc1ccc(Cl)cc1N1CCN(C(=O)c2ccc(=O)[nH]c2)CC1,32.4%
12,Nc1nccnc1C(=O)Nc1ccc(SC2CCCC2)cc1,80% (active)
13,CCN=c1scc(-c2ccc(Br)cc2)n1/N=C1\C(=O)N(C)c2ccccc21,20.4%
14,O=C(Nc1cccc(Cl)c1Cl)C1COc2ccccc2O1 (stereo not drawn),-20.1%
15,Cc1csc(C(C)NCc2ccc(OCC(C)C)cc2)n1 (stereo not drawn),51.6% (active)
16,N#Cc1c(N)sc2c1CCN(c1nccc(C(F)(F)F)n1)C2,-0.04%
17,COC(=O)c1c(N)sc2c1CCC(C(C)(C)C)C2 (stereo not drawn),-34.2%
18,Cc1nonc1C(=O)N1CCCC(C(=O)c2ccc(Oc3ccccc3)cc2)C1 (stereo not drawn),13.8%
19,O=C(Cn1ncc(Cl)c(Cl)c1=O)c1ccc2c(c1)CCC2,82.8% (active)
20,CC1CCN(C(=O)c2ccc(-c3ccc(F)c(F)c3)s2)CC1,65.3% (active)
21,CN(C)CCCOc1ccc(-c2nnc3ccc(-c4cccc(Oc5ccccc5)c4)cn23)cc1,66.5% (active)
22,COc1cccc(Cc2nsc(Oc3ccc(CC(=O)O)cc3)n2)c1,88.3% (active)
23,COc1ccccc1-c1nnc(SCC(=O)c2ccc3c(c2)OCO3)o1,-33.1%
24,CCc1ccc(NC(=O)C(C)n2cc(C(F)(F)F)ccc2=O)cc1 (stereo not drawn),49.6%
25,NC(Cc1ccc(Cl)cc1)c1csc(Nc2ccc(-c3ccccc3)nn2)n1 (stereo not drawn),91.2% (active)
